Laboratory results from PubChem BioAssay (NCI).
Several values for one entry are separate records, joined by “and”; a condition that tells them apart may be missing. Identical values can stand only once. Compounds without any hit were thinned out: in the full panel of roughly 83,000, 20% have a hit.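 Assay: single dose, 48 h. Readout: percent growth (0 = no net growth; negative = cell death). Active: <10.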 Activity calls are given as the source filed them.

Experiments:
Assay in all cases: NCI-60 one-dose screen, 48 h (100 = growth as untreated, 0 = no growth, -100 = all killed)
TK-10 renal = conditions: 10 µM unless noted
SN12C renal = conditions: 10 µM unless noted
UO-31 renal = conditions: 10 µM unless noted
A498 renal = conditions: 10 µM unless noted
CCRF-CEM leukemia = conditions: 10 µM unless noted
MOLT-4 leukemia = conditions: 10 µM unless noted
SR leukemia = conditions: 10 µM unless noted
RPMI-8226 leukemia = conditions: 10 µM
OVCAR-8 ovarian = conditions: 10 µM unless noted
OVCAR-5 ovarian = conditions: 10 µM unless noted
OVCAR-4 ovarian = conditions: 10 µM unless noted
SK-OV-3 ovarian = conditions: 10 µM
IGROV1 ovarian = conditions: 10 µM unless noted
OVCAR-3 ovarian = conditions: 10 µM unless noted
HS 578T breast = conditions: 10 µM unless noted
NCI/ADR-RES ovarian = conditions: 10 µM unless noted
CAKI-1 renal = conditions: 10 µM unless noted
ACHN renal = conditions: 10 µM unless noted

CC1=CCC2C3(C)CCC2(C(C)C)C1C3 (centres undefined) (tested in a mixture with another compound)
growth (TK-10 renal): 17.7% [100 µM] (inactive) and -89.5% [100 µM] (active)

O=c1[nH]c(-c2ccncc2)nc2sc3c(c12)CCCCCC3
growth (SN12C renal): 77.9% (inactive) | growth (UO-31 renal): 70.5% (inactive) | growth (A498 renal): 70.1% (inactive) | growth (CCRF-CEM leukemia): 98.1% (inactive) | growth (MOLT-4 leukemia): 92.1% (inactive) | growth (SR leukemia): 40% (inactive) | growth (RPMI-8226 leukemia): 91% (inactive) | growth (OVCAR-8 ovarian): 69.2% (inactive) | growth (OVCAR-5 ovarian): 80% (inactive) | growth (OVCAR-4 ovarian): 1.18% (active) | growth (SK-OV-3 ovarian): 31.5% (inactive) | growth (IGROV1 ovarian): 69.5% (inactive) | growth (OVCAR-3 ovarian): 74.1% (inactive) | growth (HS 578T breast): 85.9% (inactive) | growth (NCI/ADR-RES ovarian): 55% (inactive)

CC(C)(C)N/N=C(\C(=O)Nc1ccc([N+](=O)[O-])cc1[N+](=O)[O-])c1nc2ccc([N+](=O)[O-])cc2[nH]c1=O
growth (TK-10 renal): 97.2% [100 µM] (inactive) and 67.6% [100 µM] (inactive)

Nc1cc2c3c(cccc3c1)C(=O)N(c1ccc(OCCN3CCCCC3)cc1)C2=O
growth (TK-10 renal): -13.5% [100 µM] (active) and -100% [100 µM] (active)

Cc1cc(N2CCCC2)c([N+](=O)[O-])cc1[N+](=O)[O-]
growth (TK-10 renal): 89.8% [100 µM] (inactive) and 75.9% [100 µM] (inactive)

COc1cc([N+](=O)[O-])c(OC)c2c(Nc3ccc(S(=O)(=O)O)c4cc(S(=O)(=O)O)cc(S(=O)(=O)O)c34)cc(C)nc12
growth (TK-10 renal): -99.9% [100 µM] (active) and -100% [100 µM] (active)

NC(=O)c1[nH]cnc1/N=N/SCC(N)C(=O)O (centres undefined)
growth (TK-10 renal): 9.64% [100 µM] (active) and 8.09% [100 µM] (active)

CC(C)(C)[Si](C)(C)OC1[C@@H](CNC(=O)NC(=O)CCl)O[C@@H](n2cnc3c(N)ncnc32)[C@H]1O[Si](C)(C)C(C)(C)C (some centres undefined)
growth (SN12C renal): -81.9% (active) | growth (UO-31 renal): -96.8% (active) | growth (CAKI-1 renal): -64.8% (active) | growth (A498 renal): -12.9% (active) | growth (CCRF-CEM leukemia): -46.5% (active) | growth (MOLT-4 leukemia): -53.5% (active) | growth (SR leukemia): -58.2% (active) | growth (RPMI-8226 leukemia): -43% (active) | growth (OVCAR-8 ovarian): -47.7% (active) | growth (OVCAR-5 ovarian): -37.5% (active) | growth (OVCAR-4 ovarian): -54.7% (active) | growth (SK-OV-3 ovarian): 92% (inactive) | growth (IGROV1 ovarian): -61.8% (active) | growth (OVCAR-3 ovarian): -91.5% (active) | growth (HS 578T breast): -16.9% (active)

COc1ccc(C2=C(N)c3ccccc3C2=O)cc1
growth (TK-10 renal): 79.7% [100 µM] (inactive) and -100% [100 µM] (active)

C=C1C(=O)OC2C1CC(O)/C(C)=C\CCC1(C)OC21 (centres undefined)
growth (TK-10 renal): 76.7% [100 µM] (inactive) and -65% [100 µM] (active)

CC(O)c1cc2c(s1)C(=O)c1c(C(C)O)csc1C2=O (centres undefined)
growth (TK-10 renal): -20.6% [100 µM] (active) and -88.8% [100 µM] (active)

Nc1nc(Nc2cc(F)c(Cl)c(F)c2)cc(=O)[nH]1
growth (TK-10 renal): 111% [100 µM] (inactive) and 27.1% [100 µM] (inactive)

COc1cc2c(cc1-c1coc3cc(OCC=C(C)C)ccc3c1=O)OCO2
growth (TK-10 renal): 5.74% [100 µM] (active) and 19.4% [100 µM] (inactive)

O=c1cc(-c2ccc(O)cc2)oc2cc(O[C@@H]3O[C@H](CO)[C@@H](O)[C@H](O)[C@H]3O)cc(O)c12
growth (TK-10 renal): 46.1% [100 µM] (inactive) and 4% [100 µM] (active)

O=C(O)c1cnccc1-c1cc(=O)[nH]n1-c1ccccc1
growth (TK-10 renal): 53.2% [100 µM] (inactive) and -7.14% [100 µM] (active)

CC12NC(=C(C#N)C#N)C(C#N)=C3NC(N)=C(C#N)C(=C31)Oc1ccccc12 (centres undefined)
growth (TK-10 renal): 22.5% [100 µM] (inactive) and -82.1% [100 µM] (active)

C=C1C(=O)OC2/C=C(\CO)C(OC(C)=O)CC(O)/C(C)=C/C(OC(=O)C(C)CC)C12 (centres undefined)
growth (TK-10 renal): -36.1% [100 µM] (active) and -92% [100 µM] (active)

Cc1cc2c3c(nc4ccccc42)C(=O)c2cccnc2-c3n1
growth (TK-10 renal): -10.8% [100 µM] (active) and -100% [100 µM] (active)

CC(=O)Oc1ccc2ccc(=O)oc2c1OC(C)=O
growth (TK-10 renal): 62.1% [100 µM] (inactive) and 17.8% [100 µM] (inactive)

C=CCCCCCCCCC(=O)[O-].C=CCCCCCCCCC(=O)[O-].[Zn+2]
growth (UO-31 renal): 80.7% (inactive) | growth (SR leukemia): 91.1% (inactive)

CC1(C)CC2(C)OC(=N)C1(C#N)C2(C#N)C#N (centres undefined)
growth (TK-10 renal): -89.5% [100 µM] (active) and -77.9% [100 µM] (active)

CC#CC#C/C=C1\C=CC2(OC=CC2OC(C)=O)O1 (centres undefined)
growth (TK-10 renal): -20.2% [100 µM] (active) and -81% [100 µM] (active)

COC(=O)c1ccc(CCc2cc(O)c(Br)cc2O)cc1
growth (TK-10 renal): -97.6% [100 µM] (active) and -100% [100 µM] (active)

Oc1ccccc1-c1n[nH]c(-c2ccccc2O)n1
growth (TK-10 renal): 46.3% [100 µM] (inactive) and 4.42% [100 µM] (active)

CC(C)(C)c1cc(C2COC(=O)COCC(=O)OCCOCCOCCO2)cc(C(C)(C)C)c1O (centres undefined)
growth (TK-10 renal): -74.5% [100 µM] (active) and -100% [100 µM] (active)

ClC(Cl)(Cl)C1CCOC1n1nnc2ccccc21 (centres undefined)
growth (TK-10 renal): 73% [100 µM] (inactive) and 16.8% [100 µM] (inactive)

COc1ccc(-n2c(SCc3cc(OC)c(OC)c(OC)c3)nc3ccc(C)cc3c2=O)c(OC)c1
growth (SN12C renal): 45.2% (inactive) | growth (UO-31 renal): 18.2% (inactive) | growth (CAKI-1 renal): 13.4% (inactive) | growth (CCRF-CEM leukemia): 0% (active) | growth (MOLT-4 leukemia): 11.3% (inactive) | growth (SR leukemia): 7.68% (active) | growth (RPMI-8226 leukemia): -4.23% (active) | growth (OVCAR-8 ovarian): 45.6% (inactive) | growth (OVCAR-5 ovarian): 43.2% (inactive) | growth (OVCAR-4 ovarian): 57.4% (inactive) | growth (SK-OV-3 ovarian): 45.3% (inactive) | growth (IGROV1 ovarian): 35.7% (inactive) | growth (OVCAR-3 ovarian): -4.61% (active) | growth (HS 578T breast): 6.73% (active) | growth (NCI/ADR-RES ovarian): 1.42% (active)

N#Cc1ccc(C(F)(F)F)nc1N1CCC(C(=O)Nc2ccc(Cl)cc2)CC1
growth (SN12C renal): 80.3% (inactive) | growth (UO-31 renal): 74% (inactive) | growth (CAKI-1 renal): 73.1% (inactive) | growth (A498 renal): 64.2% (inactive) | growth (CCRF-CEM leukemia): 82.5% (inactive) | growth (MOLT-4 leukemia): 41% (inactive) | growth (SR leukemia): 48.3% (inactive) | growth (RPMI-8226 leukemia): 74.1% (inactive) | growth (OVCAR-8 ovarian): 75.8% (inactive) | growth (OVCAR-5 ovarian): 76.9% (inactive) | growth (OVCAR-4 ovarian): 69.1% (inactive) | growth (SK-OV-3 ovarian): 82.5% (inactive) | growth (IGROV1 ovarian): 102% (inactive) | growth (OVCAR-3 ovarian): 99.4% (inactive) | growth (HS 578T breast): 105% (inactive)

CC12CCC3c4cc(Br)c(O)c(Br)c4CCC3C1CCC2O (centres undefined)
growth (TK-10 renal): 12.2% [100 µM] (inactive) and -95.7% [100 µM] (active)

O=c1c2ncn(C3CCCCO3)c2n(-c2ccccc2)c(=S)n1-c1ccccc1 (centres undefined)
growth (TK-10 renal): 20.1% [100 µM] (inactive) and 23.9% [100 µM] (inactive)

Cc1ccc(N=c2nc3sc4c(C)ccc(C)c4n3c(N)c2C#N)cc1
growth (SN12C renal): 108% (inactive) | growth (UO-31 renal): 89.6% (inactive) | growth (ACHN renal): 103% (inactive) | growth (CAKI-1 renal): 88.4% (inactive) | growth (CCRF-CEM leukemia): 85% (inactive) | growth (MOLT-4 leukemia): 93.6% (inactive) | growth (SR leukemia): 111% (inactive) | growth (RPMI-8226 leukemia): 85.1% (inactive) | growth (OVCAR-8 ovarian): 104% (inactive) | growth (OVCAR-5 ovarian): 104% (inactive) | growth (OVCAR-4 ovarian): 88.9% (inactive) | growth (SK-OV-3 ovarian): 96.3% (inactive) | growth (IGROV1 ovarian): 95.1% (inactive) | growth (OVCAR-3 ovarian): 106% (inactive) | growth (HS 578T breast): 104% (inactive) | growth (NCI/ADR-RES ovarian): 106% (inactive)

N#Cc1cnn2c1n[n+]([O-])c1ccc(Cl)cc12
growth (TK-10 renal): 98.1% [100 µM] (inactive) and -100% [100 µM] (active)

CCCCOC(=O)C1CC[C@H]2[C@@H]3CCc4cc(OC(=O)c5cccc6c(=O)c7ccccc7[nH]c56)ccc4[C@H]3CC[C@]12C (some centres undefined)
growth (TK-10 renal): -100% [50 µM] (active)

N#C/C(=C\c1ccccc1)C(=O)Nc1nnc(-c2ccccc2)o1
growth (TK-10 renal): 88.2% [100 µM] (inactive) and 4.58% [100 µM] (active)

Cc1ccc(/C=N/Nc2ccc3ccccc3n2)s1
growth (TK-10 renal): 50.5% [100 µM] (inactive) and 7.78% [100 µM] (active)

CC(=O)OCC1OC([S-])C(OC(C)=O)C(OC(C)=O)C1OC(C)=O.[Au+].c1ccc(CN2[CH-]N(Cc3ccccc3)C(c3ccccc3)=C2c2ccccc2)cc1
growth (CAKI-1 renal): 1.53% [4.75 µM] (active)

CC(=O)OCC1O[C@@H]([S-])C(OC(C)=O)[C@H](OC(C)=O)[C@@H]1OC(C)=O.[Au+].c1ccc(CN2[CH-]N(Cc3ccccc3)C(c3ccccc3)=C2c2ccccc2)cc1
growth (CAKI-1 renal): 49.9% (inactive)
